About 83,000 compounds went through this panel and 20% of them were active in at least one assay; those are over-represented in the sample as a whole.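 Step 1: grow cells in 96-well plates. Step 2: add test compound at a single concentration. Step 3: incubate 48 h. Step 4: record percent growth.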 Values without a mark were called inactive. Active and inactive are the calls of the source. Rule for the calls: active = growth percent below 10; inactive = the rest.
Tested on: HL-60(TB) leukemia
Assay: NCI-60 one-dose screen, 48 h (100 = growth as untreated, 0 = no growth, -100 = all killed)
Conditions: 10 µM unless noted

SMILES | growth
Cc1ccc(/C=C2\Oc3ccc(O)c(O)c3C2=O)cc1 | 14.7%
CCN1CCCC1CNC(=O)c1ncc(-c2ccc(C(F)(F)F)cc2)c(NC2CCCCCC2)n1 (stereo not given) | 65.9%
Clc1ccccc1/C=N\Nc1ccccn1 | 98.1%
COc1ccc2c(c1)/C(=C\c1c[nH]c3ccc(F)cc13)C(=O)N2 | 88.3%
COc1ccc(-n2c(/C=C/c3ccc(O)c(OC)c3)cc(/C=C/c3ccc(O)c(OC)c3)nc2=O)cc1 | 33.7%
CC(=O)O[C@@H]1CC2C(C)(C)CCCC2(C)C2=C1C(=O)C(C(C)C)=CC2=O (stereo not given in full) | 1.18% (active)
COc1cc(/C=C/C(=O)c2c(C)n([O-])c3cc(C)c(C)cc3[n+]2=O)cc(OC)c1OC | 32.9%
N#Cc1c(-c2ccccn2)[nH]c(=S)[nH]c1=O | 94.9%
COC(=O)CCC1=C(C)/C(=C/c2[nH]c(-c3ccc[nH]3)cc2OC)N=C1C | -23.3% (active)
CC1(/C=C/c2ccc(-c3ccccc3)cc2)CCn2cnc3ncnc(c32)N1O (stereo not given) | 2.02% (active)
O=[N+]([O-])c1ccc(N=Nc2c(O)c(N=Nc3cc([N+](=O)[O-])cc([N+](=O)[O-])c3O)cc(N=Nc3cc(S(=O)(=O)O)cc4cc(S(=O)(=O)O)cc(O)c34)c2O)cc1 | 87.2%
CS(=O)(=O)Nc1cc(-c2ccc3ncnc(Nc4ccc(F)c(Cl)c4)c3c2)ccc1Cl | 65.3%
O=C(Nc1ccc(-n2cc(-c3ccncc3)c(-c3ccc(Cl)c(O)c3)n2)cc1)c1ccc(Cl)c(C(F)(F)F)c1 | -29.1% (active)
C[C@H]1C=C(C[C@@H](O)CC#CC#CCCCCC[C@@H](O)[C@H]2CCC(=O)O2)C(=O)O1 | 99.1%
COc1ccc2c(c1)C(=O)/C(=C/c1cccc(OCC(=O)c3ccccc3)c1)CC2 | 46.5%
C[N+](C)(C)c1ncnc2[n-]cnc12 | 103%
CC1=CC(c2ccco2)=C2C(N)=NNC2N1 (stereo not given) | 106%
COC12C=C/C(=C(/C(=O)OCCSc3ccnn3C)C(=O)CCCCCCCCC3(OC)C=C/C(=C(/C(=O)OCCSc4ccnn4C)C(=O)CCCCCCCC1)O3)O2 | -6.91% (active)
CCN1CCN(CC(=O)Nc2nc3ccc(NCc4ccc(C)cc4)cc3s2)CC1 | 32.5%
CS(=O)(=O)c1ccc(C(=O)N/N=C/c2ccccc2Cl)cc1 | 52.3%

SMILES | growth
COc1ccc2nc(Cl)c(Cn3nnc(Cc4ccccc4)n3)cc2c1 | 56.6%
COc1cc(Cc2cc(-c3ccccc3)nn(Cc3ccccc3)c2=O)cc(OC)c1OC | 19.3%
CCOC(=O)/C=C(/C)Sc1cc(O)c2ccccc2c1O | 20.5%
CC1CC(O)C2C3(C)CCCC2(COC3=O)C12CCC1(CCOC1=O)O2 (stereo not given) | 121%
CC(C)c1ccc(C(=O)OC(=O)c2ccc(C(C)C)cc2)cc1 | 51.3%
Nc1ccc(C(OC(=O)c2cc3ccccc3c(Cc3c(O)c(C(=O)OC(c4ccc(N)cc4)(c4ccc(N)cc4)c4ccc(N)cc4)cc4ccccc34)c2O)(c2ccc(N)cc2)c2ccc(N)cc2)cc1 | 4.23% (active)
COc1ccc(-c2nn(-c3cccc(NC(=O)c4cccc(C(F)(F)F)c4)c3)cc2-c2ccncc2)cc1Cl | 4.23% (active)
Cc1c2cnccc2c(C)c2c1c1cc(C#N)ccc1n2C | -48.8% (active)
OC(c1ccc(F)c(C(F)(F)F)c1)c1cnccc1NC1CCCCC1 (stereo not given) | 30.9%
CCOC(=O)CSCCC#N | 118%
CN(C1c2ccccc2Oc2ccccc21)S(=O)(=O)c1cc(Cl)ccc1Cl | 15.7%
O=C(NN1C(=O)CSC1c1cccc([N+](=O)[O-])c1)c1ccc(NC(=O)c2ccccn2)cc1 (stereo not given) | 67.6%
Cc1ccc(-c2cc(-c3cccnc3)[nH]c(=O)c2C#N)cc1 | 99%
Cc1ccc(C(=O)c2ccc(CC(=O)N/N=C/c3cccc(O)c3O)n2C)cc1 | 4.13% (active)
COc1cc(/C=C/c2cc(/C=C/c3ccc(O)c(OC)c3)nc(N)n2)ccc1O | 3.67% (active)
COC(=O)[C@]12CC[C@@H](C)[C@H](C)[C@@H]1C1=CC[C@@H]3[C@@]4(C)C=C(O)C(=O)[C@@]5(C)COC(=C54)C[C@@]3(C)[C@]1(C)CC2 | -50% (active)
CC(=O)N[C@@H](CNC(=O)c1cc(NC(=O)c2cc(NC(=O)c3cc(NC(=O)c4nccn4C)cn3C)cn2C)cn1C)CC(=O)Nc1cn(C)c(C(=O)Nc2cc(C(=O)Nc3cc(C(=O)Nc4cc(C(=O)NCCCN(C)CCCNC(=O)c5cccc(C(=O)O)c5)n(C)c4)n(C)c3)n(C)c2)n1 | 109%
COc1ccc2nc(N=Nc3c(O)ccc4ccccc34)sc2c1 | 4.48% (active)
C(=C\c1ccccc1)/CN1CCN(C(c2ccccc2)c2ccccc2)CC1 | 85.3%
C=C(C)[C@@H]1CC[C@]2(C(=O)N3CCN(C)CC3)CC[C@]3(C)[C@H](CC[C@@H]4[C@@]5(C)CCC(=O)C(C)(C)[C@@H]5CC[C@]43C)[C@@H]12 | 60.1%
